In the supplement of paper PMC12532568:
Structures can show the parent of a compound that is named as a salt.

The compounds below were run on Danio rerio larvae Tg(actc1b:ZsGreen-LC3), 3 dpf (assay: LC3 puncta relative area vs vehicle, without NH4Cl (log2 fold change); higher = more autophagosomes). Conditions: 10 µM; treatment time 16 h; NH4Cl: none.
Description: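 Transgenic Tg(actc1b:ZsGreen-map1lc3) zebrafish larvae (2 dpf) were treated for 16 h with Tocris library compounds at 10 µM (n = 12 larvae per compound). Skeletal-muscle LC3 puncta area relative to body area was measured by high-content confocal imaging before and after 4 h of 100 mM NH4Cl (autophagic flux), normalised to vehicle (DMSO), and reported as log2 fold change.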

Row | Compound | LC3 puncta (log2)
1 | c1ccc2nc(N3CCNCC3)ccc2c1 [Quipazine dimaleate] | 0.115
2 | COc1ccc(C(=O)N2CCCC2=O)cc1 [Aniracetam] | 0.228
3 | S=C(NC1CCCCC1)N1CCC(c2cnc[nH]2)CC1 [Thioperamide] | 0.0474
4 | C(=C\c1ccccc1)/CN1CCN(CCOC(c2ccccc2)c2ccccc2)CC1 | 0.421
5 | CC(C(=O)OC1CC2CCC(C1)N2C)c1ccc(Br)cc1 (configuration not stated) [PG-9 maleate] | 0.116
6 | c1ccc(C2CNCc3ccccc32)cc1 (configuration not stated) [4-Phenyl-1,2,3,4-tetrahydroisoquinoline hydrochloride] | 0.365
7 | Cc1onc(O)c1C[C@H](N)C(=O)O | 0.235
8 | CCCN[C@@H]1CCc2c(OC)cccc2[C@@H]1C [(+)-AJ 76 hydrochloride] | 0.121
9 | CCCN(CCC)C1CCc2ccc(O)cc2C1 (configuration not stated) [7-Hydroxy-DPAT hydrobromide] | -0.0217
10 | OC1CCCCC1N1CCC(c2ccccc2)CC1 (configuration not stated) [(?)-Vesamicol hydrochloride] | 0.548
11 | Fc1ccc(C(OCCN2CCN(CCCc3ccccc3)CC2)c2ccc(F)cc2)cc1 | 0.491
12 | Cc1onc(O)c1CC(N)C(=O)O (racemic) | -0.391
13 | O=C1NCN(c2ccccc2)C12CCN(CC1COc3ccccc3O1)CC2 (configuration not stated) [Spiroxatrine] | 0.423
14 | CC(C)C[C@H]1C(=O)N2CCC[C@H]2[C@]2(O)O[C@](NC(=O)[C@@H]3C=C4c5cccc6[nH]c(Br)c(c56)C[C@H]4N(C)C3)(C(C)C)C(=O)N12 [Bromocriptine mesylate] | 0.17
15 | O=C(CCCN1CCC2(CC1)C(=O)N(Cc1cccc(F)c1)CN2c1ccccc1)c1ccc(F)cc1 [3'-Fluorobenzylspiperone maleate] | 0.503
16 | Cc1cc(C)cc(C(=O)OC2C[C@H]3CC[C@@H](C2)N3C)c1 (some centres not stated) [Tropanyl-3,5-dimethylbenzoate] | 0.0365
17 | c1ccc(CCCCN2CCC(c3ccccc3)CC2)cc1 [4-PPBP maleate] | 0.0152
18 | N=C(N)NN [Aminoguanidine hydrochloride] | 0.471
19 | Fc1ccc(C(OCCN2CCN(C/C=C/c3ccccc3)CC2)c2ccc(F)cc2)cc1 | 0.527
20 | NC(C(=O)O)c1nn[nH]n1 (racemic) [(RS)-(Tetrazol-5-yl)glycine] | 0.24
21 | C[C@H](N)Cc1cnc[nH]1 | 0.17
22 | S=C=Nc1cccc(C2(N3CCCCC3)CCCCC2)c1 [Metaphit] | 0.663
23 | CCCCCCC[n+]1ccc(-c2cc[n+](CCCCCCC)cc2)cc1 [DHBP dibromide] | 0.00945
24 | C=C(C)[C@H]1CN[C@H](C(=O)O)[C@H]1CC(=O)O [Kainic acid] | 0.377
25 | CN1[C@@H]2CC[C@H]1C[C@@H](OC(=O)c1cc(Cl)cc(Cl)c1)C2 | 0.263
26 | CCCN(C/C=C/I)C1CCc2ccc(O)cc2C1 (configuration not stated) [7-Hydroxy-PIPAT maleate] | -0.263
27 | c1ccc(CC(c2ccccc2)N2CCCCC2)cc1 (configuration not stated) [(?)-1-(1,2-Diphenylethyl)piperidine maleate] | 0.167
